In the supplement of paper PMC6555819:

How the values were obtained:
Experiment in all cases: PBM binding z-score (relative to random genomic background probes); higher = stronger binding; sequences stand for … in GC…GCGATTGACAGCGTAGAATGAAGG
[1] = system: PPARg:RXRa DBDmut IVT, anti-RXR (DBD mutation: RXRa K156A/R161A, NR concentration 270 nM, RXRa partner concentration 90 nM)
In short: (§1)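 Scanned fluorescence from custom Agilent 4×180K protein-binding microarrays was regression-normalized. Binding z-scores use random background probes as reference. Ligand-free nuclear receptor dimers were incubated on the arrays for 1 h and detected with antibodies against each partner (one per run).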

[2] = system: PPARg:RXRa IVT, anti-PPARg (NR concentration 270 nM, RXRa partner concentration 90 nM)
In short: as §1

[3] = system: PPARg DBDmut:RXRa IVT, anti-PPARg (DBD mutation: PPARg1 K132A/R137A, NR concentration 270 nM, RXRa partner concentration 90 nM)
In short: as §1

[4] = system: PPARg DBDmut IVT, anti-PPARg (DBD mutation: PPARg1 K132A/R137A, NR concentration 270 nM)
In short: as §1

[5] = system: PPARg homodimer (NR concentration 180 nM)
In short: as §1

[6] = system: PXR:RXRa (NR concentration 270 nM, RXRa partner concentration 90 nM)
In short: as §1

[7] = system: PXR homodimer (NR concentration 270 nM)
In short: as §1

[8] = system: RARa:RXR (NR concentration 270 nM, RXRa partner concentration 90 nM)
In short: as §1

[9] = system: RARa homodimer (NR concentration 270 nM)
In short: as §1

[10] = system: RARb:RXRa (NR concentration 270 nM, RXRa partner concentration 90 nM)
In short: as §1

[11] = system: RARb homodimer (NR concentration 270 nM)
In short: as §1

[12] = system: RARg:RXRa (NR concentration 270 nM, RXRa partner concentration 90 nM)
In short: as §1

[13] = system: RARg homodimer (NR concentration 270 nM)
In short: as §1

[14] = system: RXRa DBDmut IVT, anti-RXR (DBD mutation: RXRa K156A/R161A, NR concentration 90 nM)
In short: as §1

[15] = system: RXRa homodimer (NR concentration 180 nM)
In short: as §1

[16] = system: THRa:RXRa (NR concentration 90 nM, RXRa partner concentration 90 nM)
In short: as §1

[17] = system: THRa homodimer (NR concentration 90 nM)
In short: as §1

[18] = system: VDR homodimer (NR concentration 270 nM)
In short: as §1

Sequence	PBM binding z-score [1]	PBM binding z-score [2]	PBM binding z-score [3]	PBM binding z-score [4]	PBM binding z-score [5]	PBM binding z-score [6]	PBM binding z-score [7]	PBM binding z-score [8]	PBM binding z-score [9]	PBM binding z-score [10]	PBM binding z-score [11]	PBM binding z-score [12]	PBM binding z-score [13]	PBM binding z-score [14]	PBM binding z-score [15]	PBM binding z-score [16]	PBM binding z-score [17]	PBM binding z-score [18]
CCGAATAGGTTATGGGGCATTCAGGCAACGGTGA	1.26	1.71	-0.226	-0.668	0.678	0.141	-0.0555	0.892	0.0562	1.27	1.11	1.06	0.917	0.132	1.31	0.696	-0.0047	-0.175
AGAACGAGGGCACGCTGAGTTGATAGGAGAGTAG	3.83	3.7	0.653	0.276	0.451	1.1	0.0753	0.906	-0.652	2.37	1.22	1.93	1.99	1.77	1.35	1.82	0.0402	1.76
CGAACTAGGTCAGACCAGGACAGTGAAGGATGAT	7.38	7.63	1.83	0.713	0.868	1.61	-0.171	1.37	-0.466	3.2	2.36	2.82	3.53	0.518	1.51	4.75	0.741	-0.102
TCTCGGAGGACACGAAGGTCAGATCTTTCCAGAG	1.59	0.717	-0.994	-1.02	2.07	2.44	2.3	2.16	0.52	3.35	3.7	3.45	4.36	1.15	2.48	2.94	0.979	2.36
CCTAGTGGGTCAAGGTCACACACGCTATAGGTAC	6.82	8.11	2.26	1.37	4.57	4.75	1.48	5.41	2.82	4.87	4.58	5.74	6.11	1.58	5.6	4.22	3.74	3.44
CGGCCTAGGTCAGGGCCAGTATAGGAGGAACGTT	0.747	1.22	-2.1	-2.32	-0.013	0.223	-0.954	0.858	-0.476	3.17	2.4	2.84	3.41	-0.731	1.5	1.8	0.0895	-0.395
TCTAGCAGGCCAGAGCGTCACTCAAGAGGTACGG	0.578	-0.464	-0.145	-0.832	-1.42	-0.785	-0.819	-0.492	-0.772	-0.306	-0.99	-0.32	-0.282	-0.0985	-0.0625	-1.43	-1.22	-0.792
GCGACTGGGGCAAAGCAGGATACCATAAGGTTGG	4.62	3.04	-0.478	-1.16	-0.484	-0.583	-0.738	-0.211	-0.407	0.604	0.194	0.19	0.556	-0.369	0.0149	2.27	-0.419	-0.417
ATCTGTAGGTAAAGATAGTTCAGTGAATGCAAAT	1.63	1.5	0.849	0.832	0.977	1.03	0.786	0.946	0.896	0.675	0.933	0.435	0.657	-0.108	0.326	0.527	-0.0674	0.568
TCATATAGGGAAATGCTAGGTGAAAGTCCGATCT	2.89	1.33	1.18	0.79	0.712	0.607	0.552	0.746	0.849	0.226	0.336	0.235	0.101	1.66	0.678	0.846	0.365	0.19
CCTAGCAGGCCAGGGTCAATCAAGCATTTCGCTT	0.298	0.837	-1.44	-2.02	1.08	3.43	-0.3	4.4	0.17	2.72	2.92	3.32	2.33	0.381	4.06	3.05	0.553	1.07
CCTTACGGGTCAAGGTTAAAGCACGGGTGGTACG	1.83	3.82	0.996	0.275	3.27	3.65	0.419	4.78	1.39	4.12	3.57	5.08	4.78	0.827	5.39	3.06	1.01	1.43
CCTTACGGGTCACTGACATGTTATAGCATTTGGA	3.55	4.1	1.46	0.945	1.83	3.22	0.262	4.06	1.38	4.06	3.05	4.89	4.58	2.2	5.13	2.61	0.312	1
TCTAGTGGGTCACGGAGGTCACACACGACGGGTA	7.01	7.92	1.74	0.78	4.58	5.92	5.35	6.43	2.44	4.78	4.95	6.73	7.18	1.53	7.69	4.26	2.34	6.17
